TDP1 cell CPT: DT40-hTDP1 cell growth loss with CPT | chicken DT40 Tdp1-/-;hTDP1 cells + 20 nM CPT, ATP luminescence, 48 h | Potency, µM (highest dose often 46.2 µM), for the others: top-dose activity change, negative = growth inhibition, hits mostly inhibitors | 420,000 compounds, 12% hits | AID 686979; note: potency is the fitted concentration of half-maximal effect; nearly all actives have a fitted effect of over 55% in size
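Cell growth measured by CellTiter-Glo luminescence after a minimum 48 h, 37 C compound exposure with 20 nM CPT in Tdp1-knockout DT40 cells stably expressing hTDP1, seeded 400/well; qHTS titration format.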
IL-1B inflam inh: inhibitors of inflammasome signaling (IL-1 beta secretion). activity change, % at 57.5 µM. THP-1 LPS/ATP IL-1B secretion, AlphaLISA, 16 h; active compounds read low. 360,000 compounds, 4.7% hits. AID 743279; in the data active = activity change below about -50%; inconclusive = mostly about -30% to -49%
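Secreted IL-1B measured by AlphaLISA bead assay after 16 h compound exposure of THP-1 cells; compounds (final up to 57.5 uM) added 1 h before LPS (250 ng/mL) and ATP (1.25 mM) stimulation; lower signal means less secretion.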
DT40 TDP1 no CPT: qHTS for Inhibitors of human tyrosyl-DNA phosphodiesterase 1 (TDP1): qHTS in cells in absence of CPT; DT40 Tdp1-/- hTDP1 cells, no CPT, ATP luminescence, 48 h; Potency, µM (series often up to 46.2 µM), without a hit: at the top dose activity change, negative = growth inhibition, hits mostly inhibitors; 420,000 compounds, 15% hits; AID 686978, 2013; note: potency is the fitted concentration of half-maximal effect; nearly all actives have a fitted effect of over 55% in size
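A cellular qHTS used chicken DT40 cells lacking endogenous Tdp1 but carrying stably transfected human TDP1. Compounds were applied without camptothecin, and cell growth kinetics were judged by ATP-dependent luminescence after ≥48 hr.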
TDP1 block: inhibitors of human tyrosyl-DNA phosphodiesterase TDP1. 350,000 compounds, 0.28% hits. recombinant TDP1, AlphaScreen DNA substrate cleavage. AID 485290. Potency, µM (series often up to 130 µM), for the others: at the top dose activity change, negative = inhibition, most hits filed as inhibitors; note: potency is the fitted concentration of half-maximal effect; nearly all actives have a fitted effect of over 40% in size
Target sequence (Q9NUW8 whole entry, looked up): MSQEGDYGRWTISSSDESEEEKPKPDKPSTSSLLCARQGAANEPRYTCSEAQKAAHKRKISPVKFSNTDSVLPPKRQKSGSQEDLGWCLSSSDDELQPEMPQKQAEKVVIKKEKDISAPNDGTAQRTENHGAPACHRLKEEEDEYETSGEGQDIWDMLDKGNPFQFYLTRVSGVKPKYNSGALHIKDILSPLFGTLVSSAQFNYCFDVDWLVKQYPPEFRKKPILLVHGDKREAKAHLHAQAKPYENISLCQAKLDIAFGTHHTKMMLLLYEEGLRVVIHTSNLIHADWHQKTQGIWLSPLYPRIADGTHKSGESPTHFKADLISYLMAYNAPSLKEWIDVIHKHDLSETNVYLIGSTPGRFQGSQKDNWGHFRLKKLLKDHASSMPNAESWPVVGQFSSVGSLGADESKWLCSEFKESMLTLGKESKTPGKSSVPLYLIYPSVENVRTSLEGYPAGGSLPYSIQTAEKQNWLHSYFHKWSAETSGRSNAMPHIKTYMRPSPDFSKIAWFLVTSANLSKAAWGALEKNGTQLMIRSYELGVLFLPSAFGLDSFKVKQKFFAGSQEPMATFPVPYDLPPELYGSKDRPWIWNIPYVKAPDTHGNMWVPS
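Signal: AlphaScreen proximity between streptavidin donor and anti-FITC acceptor beads on intact substrate. Reaction: Tdp1 1 nM, substrate 15 nM final, 5 min RT after 15 min compound preincubation.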
CtBP-E1A inh: CtBP/E1A binding inhibition | AlphaScreen GST-E1A/His-CtBP binding, 1536-well; active compounds read low | activity change, % (test concentration not listed) | 340,000 compounds, 0.49% hits | AID 651724; in the data active = activity change below about -65%; inconclusive = mostly about -30% to -63%
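Protein mix (5X: 125 nM each GST-E1A, His-CtBP) was incubated with pinned compound 2 h at 37 deg C in dark, in 50 mM Tris pH 8.0 buffer with 300 mM NaCl. Glutathione donor and nickel acceptor beads followed; AlphaScreen signal read after 1 h.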
Six1-Eya2 inh: blocks human Six1 binding to Eya2; activity change, % (no concentration beside the values); AlphaScreen GST-Six1/His-Eya2 binding, biochemical; active compounds read low; Q15475+O00167; 360,000 compounds, 0.56% hits; in the data active = activity change below about -65%; inconclusive = mostly about -30% to -63%
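Compounds are tested against tagged Six1 and Eya2 proteins bridged by glutathione donor and nickel acceptor beads; after a one-hour incubation at 37 °C without light, AlphaScreen emission is recorded.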
* marks the source's active call; other numbers are inactive results; ? = inconclusive; nt = no result given; [ ] = dose if it differs, or a comment. Compounds with a hit are over-represented: about 18% of the library has one in this group of screens. Unless noted, calls come from the whole dose curve; as a rule, active = well fitted curve in the direction sought with a large enough effect; inconclusive = small, poorly fitted or top-dose-only effect, or another doubt; inactive = no such curve, though single readings can be large; an effect the other way counts as inactive or inconclusive. % is set by controls: 0 for no effect and ±100 for the full control effect.

SMILES	TDP1 cell CPT	IL-1B inflam inh	DT40 TDP1 no CPT	TDP1 block	CtBP-E1A inh	Six1-Eya2 inh
COc1ccc(C2=NN(C)C(=NCc3ccccc3)SC2)cc1	-28%	-9	?	-8%	6	14
CC(C)C(CC(=O)N1CCCCC1)C1CCOC(C)(C)C1 (stereo not given)	-18%	-4	-13%	6%	6	4
COc1ccc(C(=O)Cn2c(NCCCO)nc3ccccc32)cc1	?	?	?	nt	1	11
CC(C)C(=O)N[C@@H]1c2ccccc2CC[C@H]1OCc1ccccc1	?	-14	1%	-1%[56.1 µM]	5	27
CC1(C(=O)Nc2ccc3[nH]ncc3c2)CCN1C(=O)CC(c1ccccc1)c1ccccc1 (stereo not given)	?	-15	?	nt	-6	-12
COc1ccccc1N1CCN(C(=O)c2cc3c(=O)n(C)c4ccccc4c3s2)CC1	?	nt	26µM*	0%	nt	nt
CCCc1nc2ccc(C)cn2c1Cc1ccccc1C(F)(F)F	?	-14	?	nt	-14	-6
COc1ccc(C2(C)NC(=O)N(CC(=O)Nc3ccc(-c4nc5ccc(C)cc5s4)cc3)C2=O)cc1 (stereo not given)	?	-9	?	-5%	0	5
CC(C)COc1ccc(-c2cc(C(=O)NN)[nH]n2)cc1	?	31	?	7%	-10	3
O=C(NCCCc1nc2ccccc2n1CCCCOc1ccccc1)C1CCCCC1	?	nt	13µM*	0%	nt	nt
CSCCC(/C(O)=C(\C#N)c1nc2ccccc2[nH]1)N1C(=O)c2ccccc2C1=O (stereo not given)	-27%	-12	?	12%	-19	-25
Cc1onc(-c2ccccc2Cl)c1C(=O)N1CCc2ccccc2C1	?	15	?	5%	-2	3
CC(=O)Nc1cccc(-c2ccnc3c2CC(C(=O)Nc2cccc(OC(F)(F)F)c2)O3)c1 (stereo not given)	?	9	18µM*	nt	-6	-7
Cc1ccccc1NC(=S)NCc1ccc(Cl)cc1	?	-9	15µM*	8%	2	-7
COc1ccc(Nc2nc(C)cc(-c3cc(-c4ccccc4)on3)n2)cc1	-25%	42	?	nt	nt	1
CC1(C)C(=O)OC(c2cccn2-c2ccc([N+](=O)[O-])cc2)C(C)(C)C1=O (stereo not given)	15µM*	-9	23µM*	1%	-6	0
Cc1cccc(CC(=O)NCC(=O)NCc2cc(=O)n(C)c(=O)n2C)c1	12µM*	1	?	0%	0	3
Cc1cc(C)n(CCN(C)C(=O)CCc2nnc(CCC3CCCCC3)o2)n1	?	2	?	-3%	nt	1
Cc1nc2nc(C)c(NS(=O)(=O)c3cccs3)c(=O)n2[nH]1	2%	10	-7%	8%	8	-3
COc1ccc(Nc2c(-c3ccc(C)o3)nc3ccc(Cl)cn23)cc1	7.3µM*	nt	18µM*	3%	nt	nt
O=C(Nc1cc(F)ccc1F)c1ccc(-n2cncn2)c([N+](=O)[O-])c1	-22%	-6	-2%	nt	-6	-2
Cc1ccc(C)c(N2CCN(C(=O)CN3C(=S)NC(C)(C)CC3C)CC2)c1 (stereo not given)	23µM*	-3	23µM*	5%	10	0
Cc1ccc(C(=O)Nc2ccc3c(c2)OCO3)cc1S(=O)(=O)N1CCCC1	?	-3	7.3µM*	2%	?	?
Cc1ccc(CNCc2ccco2)cc1	-1%	-5	-25%	6%	nt	-3
COc1ccc(Cc2noc(CN3CCN(C4CCc5ccccc5C4)CC3)n2)cc1OC (stereo not given)	?	-18	21µM*	3%	-8	-3
SMILES	TDP1 cell CPT	IL-1B inflam inh	DT40 TDP1 no CPT	TDP1 block	CtBP-E1A inh	Six1-Eya2 inh
CC(=O)N1CCc2c(sc(NC(=O)c3ccc4c(c3)OCCO4)c2C#N)C1	4.1µM*	25	3.7µM*	-1%	4	3
Cc1ccc(N2CC(=O)N(CC(=O)O)C2=O)cc1	21%	3	18%	7%	1	12
COC(=O)c1ccc(COc2ccccc2/C=N/NS(=O)(=O)c2ccc(C)cc2)cc1	18µM*	57	?	0%	6	-9
Cc1ccc(C)c(NC(=S)NC(NC(=O)/C=C/c2ccccc2)C(Cl)(Cl)Cl)c1 (stereo not given)	?	?	23µM*	4%	1	0
Cc1cc(Cl)cc(Cl)c1CNc1c([N+](=O)[O-])c(=O)oc2ccccc12	?	11	16µM*	-4%	-11	1
Oc1ccccc1C1C=C(c2ccc3c(c2)OCO3)NC(c2cccc(Br)c2)N1 (stereo not given)	nt	nt	nt	2%	nt	nt
COc1ccc(-n2ccsc2=S)cc1	0%	6	-16%	-2%	9	3
CC(=O)c1cccc(NC(=S)NC(=O)Cc2ccccc2)c1	-5%	-12	-17%	-2%	5	-10
O=C(CC1SC(N2CCCC2)=NC1=O)Nc1ccc(C(=O)Nc2ncccc2O)cc1 (stereo not given)	15µM*	50	10µM*	nt	2	-7
c1ccc(-c2nc3cccnc3nc2-c2ccccc2)cc1	-19%	14	-24%	nt	0	0
CCOC(=O)C1=CN(Cc2cccc(F)c2)S(=O)(=O)N(C)C1c1ccc(F)c(Cl)c1 (stereo not given)	?	16	16µM*	-4%[56.1 µM]	2	8
Oc1ccc(CCNc2ncnc3ccc(Cl)cc23)cc1	2.6µM*	46	2.3µM*	nt	-2	-7
CCn1ccnc1CN1CCc2c([nH]c3ccccc23)C1C(C)(C)C (stereo not given)	?	-84*	?	5%	-7	-9
CCC(=O)N1CCc2cc(Br)cc(S(=O)(=O)CCC(=O)N(CC)CC)c21	22%	14	6%	2%	4	-15
CC(C)=CCC/C(C)=C/CNC(=O)CC1C[C@H](C(=O)N2CCCCC2)[C@@]2(C)c3[nH]c4ccccc4c3CCN2C1=O (stereo not given in full)	21µM*	62	13µM*	2%	4	0
CC(=O)c1ccc(OC2(C)CCN(CCOc3ccc(C)cc3)C2)cc1 (stereo not given)	16µM*	-12	5.8µM*	nt	-25	2
COC(C/C=C/C(=O)[C@H](C)OCc1ccccc1)OC	5.2µM*	-28	7.3µM*	nt	5	7
Cc1cc(Cl)c(OCCN2C(=O)NC(C)(C)C2=O)c(Br)c1	?	31	-23%	0%	1	-1
